According to PubChem BioAssay (NCI):
The panel holds about 79,000 compounds, 15% with a hit somewhere; the sample as a whole holds those more often. A number with no mark means an inactive call. Activity calls are given as the source filed them. Cut-off read from the data, not from the text of the source: active = growth inhibition above about 70%; inactive = the rest.

Tests used:
[1] = NCI Yeast Anticancer Drug Screen. Data for the rad52 strain (AID 147);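 note: 0% = growth of vehicle-treated control cultures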; details: S. cerevisiae rad52 mutant growth inhibition, hits give high values
How it was run: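 Growth of repair-deficient yeast cells was compared between compound-treated and vehicle-treated cultures to give percent inhibition.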

[2] = NCI Yeast Anticancer Drug Screen. Data for the rad50EPP+ strain (AID 151);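 note: 0% = growth of vehicle-treated control cultures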; details: S. cerevisiae rad50 mutant strain, hits give high values
How it was run: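 Measured: growth inhibition of rad50EPP+ yeast. Reference: vehicle-treated controls. Screen uses strains with defined genetic alterations in DNA damage repair or cell cycle control.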

[3] = NCI Yeast Anticancer Drug Screen. Data for the mgt1 strain (AID 153); details: S. cerevisiae mgt1 mutant growth inhibition, hits give high values
How it was run: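 Compounds were applied to mgt1 mutant yeast, and growth was then compared against vehicle-treated control cultures to give percent inhibition.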

[4] = NCI Yeast Anticancer Drug Screen. Data for the rad50 strain (AID 155);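 note: 0% = growth of vehicle-only cultures of the same strain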; details: S. cerevisiae rad50 strain growth inhibition, hits give high values
How it was run: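 Genetically altered yeast (DNA repair pathway); compound treatment; growth inhibition vs vehicle ctrl.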

[5] = NCI Yeast Anticancer Drug Screen. Data for the mec2-1 strain (AID 157); details: S. cerevisiae mec2-1 strain, hits give high values
How it was run: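 Compounds were applied to mec2-1 yeast cells. Their growth was then compared with that of vehicle-treated cultures to give growth inhibition.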

[6] = NCI Yeast Anticancer Drug Screen. Data for the rad14 strain (AID 159);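 note: 0% = growth of vehicle-treated control cultures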; details: S. cerevisiae rad14 strain growth inhibition, hits give high values
How it was run: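 Test compounds were applied to a repair-deficient yeast strain. Its growth was then compared with that of cultures given vehicle alone, and inhibition was expressed relative to those controls.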

[7] = NCI Yeast Anticancer Drug Screen. Data for the sgs1 mgt1 strain (AID 161);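 note: 0% = growth of cultures given vehicle only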; details: S. cerevisiae sgs1 mgt1 strain, hits give high values
How it was run: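 Percent growth inhibition was derived by comparing compound-exposed mutant yeast with vehicle-exposed cultures. The strain carries alterations in DNA damage repair.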

[8] = NCI Yeast Anticancer Drug Screen. Data for the CLN2oe strain (AID 163);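 note: 0% = growth of vehicle-only control cultures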; details: S. cerevisiae CLN2oe strain, hits give high values
How it was run: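 Cells of an engineered yeast line with disturbed cell-cycle regulation are treated with compound. Inhibition of growth is then calculated relative to the vehicle-treated reference.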

[9] = NCI Yeast Anticancer Drug Screen. Data for the cln2 rad14 strain (AID 165);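 note: 0% = growth equal to vehicle treated cultures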; details: S. cerevisiae cln2 rad14 strain, hits give high values
How it was run: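 Strain: cln2 rad14 yeast, altered in cell cycle control and DNA damage repair. Read-out: growth inhibition vs vehicle.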

[10] = NCI Yeast Anticancer Drug Screen. Data for the bub3 strain (AID 167); details: S. cerevisiae bub3 mutant strain, hits give high values
How it was run: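 Yeast carrying a defined mutation is treated with each compound, and growth is compared with that of vehicle-exposed cells to give inhibition.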

[11] = NCI Yeast Anticancer Drug Screen. Data for the wt2 strain (AID 169);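 note: 0% = growth of vehicle-treated yeast cultures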; details: S. cerevisiae wt2 strain growth inhibition, hits give high values
How it was run: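 Growth of compound-treated yeast is measured and expressed as inhibition relative to vehicle-only controls.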

[12] = NCI Yeast Anticancer Drug Screen. Data for the mlh1 strain (AID 171);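 note: 0% = growth of vehicle-treated control cultures of the same strain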; details: S. cerevisiae mlh1 strain growth inhibition, hits give high values
How it was run: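 Test agents were incubated with yeast bearing a defined DNA damage repair or cell cycle control alteration; values are growth inhibition normalised to vehicle-treated cultures.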

[13] = NCI Yeast Anticancer Drug Screen. Data for the sgs1 strain (AID 173);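 note: 0% = growth of vehicle-only control cultures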; details: S. cerevisiae sgs1 mutant, hits give high values
How it was run: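 Strain with an altered DNA repair or cell cycle pathway exposed to compound. Growth then measured. Value = inhibition versus vehicle control.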

[14] = NCI Yeast Anticancer Drug Screen. Data for the mlh1 rad18 strain (AID 175); details: S. cerevisiae mlh1 rad18 strain growth inhibition, hits give high values
How it was run: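 A repair-deficient yeast strain is exposed to test compound, and growth is scored relative to vehicle-treated controls.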

[15] = NCI Yeast Anticancer Drug Screen. Data for the rad18 strain (AID 177); details: S. cerevisiae rad18 mutant growth inhibition, hits give high values
How it was run: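 DNA-repair-defective yeast; compound treatment; growth inhibition scored against vehicle.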

[16] = NCI Yeast Anticancer Drug Screen. Data for the wt1 strain (AID 149);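 note: 0% = growth of vehicle-treated wt1 cultures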; details: S. cerevisiae wt1 strain (SPY 50644) growth inhibition, hits give high values
How it was run: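 wt1 yeast, compound-treated; % growth inhibition vs vehicle control.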

[17] = at 5.0 µM (retest, dose inferred, filed as 0.5)
[18] = at 50.0 µM (retest, dose inferred, filed as 5.0)

C[CH2][Sn]([CH2]C)([O]C(=O)C(N)Cc1ccccc1)[O]C(=O)C(N)Cc1ccccc1 (stereo unspecified)
growth inhibition ([1]; at 1.2 µM): 1% | growth inhibition ([1]; at 3.7 µM): -4% | growth inhibition ([1]; at 11.0 µM): 2% | growth inhibition ([1]; at 33.0 µM): 14% | growth inhibition ([1]; at 100.0 µM): 52% | growth inhibition ([2]; at 1.2 µM): -13% | growth inhibition ([2]; at 3.7 µM): -13% | growth inhibition ([2]; at 11.0 µM): 9% | growth inhibition ([2]; at 33.0 µM): -28% | growth inhibition ([2]; at 100.0 µM): -11% | growth inhibition ([3]; at 1.2 µM): 6% | growth inhibition ([3]; at 3.7 µM): -2% | growth inhibition ([3]; at 11.0 µM): 1% | growth inhibition ([3]; at 33.0 µM): 23% | growth inhibition ([3]; at 100.0 µM): 56% | growth inhibition ([4]; at 1.2 µM): 10% | growth inhibition ([4]; at 3.7 µM): 3% | growth inhibition [4, 17]: 19% | growth inhibition ([4]; at 11.0 µM): 14% | growth inhibition ([4]; at 33.0 µM): 15% | growth inhibition [4, 18]: 20% | growth inhibition ([4]; at 50.0 µM): 55.8% | growth inhibition ([4]; at 100.0 µM): 54% | growth inhibition ([5]; at 1.2 µM): 3% | growth inhibition ([5]; at 3.7 µM): 3% | growth inhibition [5, 17]: 19% | growth inhibition ([5]; at 11.0 µM): 0% | growth inhibition ([5]; at 33.0 µM): 3% | growth inhibition [5, 18]: 36% | growth inhibition ([5]; at 50.0 µM): 70.5% (active) | growth inhibition ([5]; at 100.0 µM): 49% | growth inhibition ([6]; at 1.2 µM): -23% | growth inhibition ([6]; at 3.7 µM): -11% | growth inhibition ([6]; at 11.0 µM): -17% | growth inhibition ([6]; at 33.0 µM): -13% | growth inhibition ([6]; at 100.0 µM): 7% | growth inhibition [7, 17]: -21% | growth inhibition [7, 18]: 59% | growth inhibition ([7]; at 50.0 µM): 16.1% | growth inhibition ([8]; at 1.2 µM): 4% | growth inhibition ([8]; at 3.7 µM): -1% | growth inhibition ([8]; at 11.0 µM): 10% | growth inhibition ([8]; at 33.0 µM): 14% | growth inhibition ([8]; at 100.0 µM): 36% | growth inhibition [9, 17]: 17% | growth inhibition [9, 18]: 76% (active) | growth inhibition ([9]; at 50.0 µM): 61.1% | growth inhibition ([10]; at 1.2 µM): -23% | growth inhibition ([10]; at 3.7 µM): -25% | growth inhibition [10, 17]: 2% | growth inhibition ([10]; at 11.0 µM): -39% | growth inhibition ([10]; at 33.0 µM): -29% | growth inhibition [10, 18]: 74% (active) | growth inhibition ([10]; at 50.0 µM): 47.7% | growth inhibition ([10]; at 100.0 µM): 32% | growth inhibition ([11]; at 1.2 µM): -15% | growth inhibition ([11]; at 3.7 µM): -21% | growth inhibition ([11]; at 11.0 µM): -13% | growth inhibition ([11]; at 33.0 µM): -2% | growth inhibition ([11]; at 100.0 µM): 78% (active) | growth inhibition ([12]; at 1.2 µM): 6% | growth inhibition ([12]; at 3.7 µM): -2% | growth inhibition ([12]; at 11.0 µM): 1% | growth inhibition ([12]; at 33.0 µM): 23% | growth inhibition ([12]; at 100.0 µM): 56% | growth inhibition ([13]; at 1.2 µM): -8% | growth inhibition ([13]; at 3.7 µM): 7% | growth inhibition ([13]; at 11.0 µM): 4% | growth inhibition ([13]; at 33.0 µM): 0% | growth inhibition ([13]; at 100.0 µM): 42% | growth inhibition [14, 17]: 17% | growth inhibition [14, 18]: 23% | growth inhibition ([14]; at 50.0 µM): -22.9% | growth inhibition ([15]; at 1.2 µM): 3% | growth inhibition ([15]; at 3.7 µM): 2% | growth inhibition ([15]; at 11.0 µM): 6% | growth inhibition ([15]; at 33.0 µM): 22% | growth inhibition ([15]; at 100.0 µM): 65%

CCCCNC1CCC2(SCCS2)c2[nH]c3ccccc3c21 (stereo unspecified)
growth inhibition ([1]; at 1.2 µM): 2% | growth inhibition ([1]; at 3.7 µM): 5% | growth inhibition ([1]; at 11.0 µM): 3% | growth inhibition ([1]; at 33.0 µM): 4% | growth inhibition ([1]; at 100.0 µM): 5% | growth inhibition ([16]; at 1.2 µM): 1% | growth inhibition ([16]; at 3.7 µM): 1% | growth inhibition ([16]; at 11.0 µM): 0% | growth inhibition ([16]; at 33.0 µM): 1% | growth inhibition ([16]; at 100.0 µM): 6% | growth inhibition ([4]; at 1.2 µM): 2% | growth inhibition ([4]; at 3.7 µM): 3% | growth inhibition [4, 17]: 9% | growth inhibition ([4]; at 11.0 µM): -7% | growth inhibition ([4]; at 33.0 µM): 3% | growth inhibition [4, 18]: 49% | growth inhibition ([4]; at 50.0 µM): 87.3% (active) | growth inhibition ([4]; at 100.0 µM): 6% | growth inhibition ([5]; at 1.2 µM): 10% | growth inhibition ([5]; at 3.7 µM): -1% | growth inhibition [5, 17]: 4% | growth inhibition ([5]; at 11.0 µM): -2% | growth inhibition ([5]; at 33.0 µM): -4% | growth inhibition [5, 18]: -14% | growth inhibition ([5]; at 50.0 µM): 91.2% (active) | growth inhibition ([5]; at 100.0 µM): 7% | growth inhibition ([6]; at 1.2 µM): 6% | growth inhibition ([6]; at 3.7 µM): 0% | growth inhibition ([6]; at 11.0 µM): 4% | growth inhibition ([6]; at 33.0 µM): 1% | growth inhibition ([6]; at 100.0 µM): 9% | growth inhibition [7, 17]: -5% | growth inhibition [7, 18]: 21% | growth inhibition ([7]; at 50.0 µM): 85.2% (active) | growth inhibition ([8]; at 1.2 µM): 10% | growth inhibition ([8]; at 3.7 µM): -4% | growth inhibition ([8]; at 11.0 µM): 0% | growth inhibition ([8]; at 33.0 µM): -1% | growth inhibition ([8]; at 100.0 µM): 6% | growth inhibition [9, 17]: -7% | growth inhibition [9, 18]: 31% | growth inhibition ([9]; at 50.0 µM): 89.5% (active) | growth inhibition ([10]; at 1.2 µM): -6% | growth inhibition ([10]; at 3.7 µM): 1% | growth inhibition [10, 17]: -16% | growth inhibition ([10]; at 11.0 µM): 6% | growth inhibition ([10]; at 33.0 µM): -1% | growth inhibition [10, 18]: 17% | growth inhibition ([10]; at 50.0 µM): 88.2% (active) | growth inhibition ([10]; at 100.0 µM): 3% | growth inhibition ([11]; at 1.2 µM): 1% | growth inhibition ([11]; at 3.7 µM): 2% | growth inhibition ([11]; at 11.0 µM): 3% | growth inhibition ([11]; at 33.0 µM): 3% | growth inhibition ([11]; at 100.0 µM): 8% | growth inhibition ([12]; at 1.2 µM): 5% | growth inhibition ([12]; at 3.7 µM): -2% | growth inhibition ([12]; at 11.0 µM): 4% | growth inhibition ([12]; at 33.0 µM): -1% | growth inhibition ([12]; at 100.0 µM): 6% | growth inhibition ([13]; at 1.2 µM): 0% | growth inhibition ([13]; at 3.7 µM): -2% | growth inhibition ([13]; at 11.0 µM): -1% | growth inhibition ([13]; at 33.0 µM): -3% | growth inhibition ([13]; at 100.0 µM): 3% | growth inhibition [14, 17]: 1% | growth inhibition [14, 18]: 21% | growth inhibition ([14]; at 50.0 µM): 84.7% (active) | growth inhibition ([15]; at 1.2 µM): 2% | growth inhibition ([15]; at 3.7 µM): -4% | growth inhibition ([15]; at 11.0 µM): -4% | growth inhibition ([15]; at 33.0 µM): -18% | growth inhibition ([15]; at 100.0 µM): 4%
